“And” between values parts separate entries of the source, which are not always exact repeats. Equal entries are not always repeated. Hit rate of the full screen: of about 310,000 compounds, about 1,200 (0.39%) were called active. No rule for the calls is given here. Not all results are given here. Entries with a potency or affinity are not part of this list.
molecular target: Large T antigen (Simian virus 40) (UniProt P03070); assay: TAg ATPase/helicase activity blockers – biochemical (AID 1903); details: SV40 large T antigen ATPase/helicase inhibition assay; at 20 µM; hits give high values
Sequence (P03070 whole entry, looked up): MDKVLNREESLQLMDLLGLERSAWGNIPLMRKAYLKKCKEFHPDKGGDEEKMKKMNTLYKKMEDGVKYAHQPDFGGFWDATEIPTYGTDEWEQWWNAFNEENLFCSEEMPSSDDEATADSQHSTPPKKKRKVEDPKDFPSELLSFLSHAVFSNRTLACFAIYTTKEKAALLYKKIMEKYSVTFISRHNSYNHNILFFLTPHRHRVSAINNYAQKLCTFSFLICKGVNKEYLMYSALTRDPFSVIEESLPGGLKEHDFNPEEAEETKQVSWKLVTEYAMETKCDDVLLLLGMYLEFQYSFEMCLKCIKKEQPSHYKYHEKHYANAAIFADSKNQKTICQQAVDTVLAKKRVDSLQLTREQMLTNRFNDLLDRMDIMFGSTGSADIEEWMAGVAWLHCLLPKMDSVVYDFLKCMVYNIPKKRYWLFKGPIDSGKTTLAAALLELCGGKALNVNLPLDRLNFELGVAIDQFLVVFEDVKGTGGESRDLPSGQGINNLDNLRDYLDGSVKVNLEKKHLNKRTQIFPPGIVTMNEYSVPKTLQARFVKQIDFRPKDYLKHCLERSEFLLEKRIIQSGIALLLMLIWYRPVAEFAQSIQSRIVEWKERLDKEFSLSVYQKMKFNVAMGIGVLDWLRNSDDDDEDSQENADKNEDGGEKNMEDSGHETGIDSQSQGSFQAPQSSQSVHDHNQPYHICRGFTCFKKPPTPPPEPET

inhibition, inactive:
O=C(O)CN1C(=O)c2ccc(Oc3ccc([N+](=O)[O-])cc3)cc2C1=O 7.08%
CCOCCCn1c(SCC(=O)Nc2ccc3[nH]c(=O)[nH]c3c2)nc2ccccc2c1=O 10.2%
O=C(Cc1c(Cl)cccc1Cl)N/N=C/c1cccnc1 17.8%
COc1cc(C(=O)CSc2nnc(-c3ccc(O)cc3)n2CC2CCCO2)ccc1NC(C)=O (configuration not stated) 4.93%
COc1ccc(CCN2C(=O)NC(NS(=O)(=O)c3ccc(Cl)cc3)(C(F)(F)F)C2=O)cc1OC (configuration not stated) 12.9%
O=C(COC(=O)C1COc2ccccc2O1)Nc1cccc(S(=O)(=O)N2CCCCC2)c1 (configuration not stated) 11.3%
CN(c1ccc(C(=O)Nc2ccc3c(c2)OCO3)cc1)S(C)(=O)=O 14.1%
COc1ccc2c(C)c(CC(=O)N3CCN(C(=O)C4COc5ccccc5O4)CC3)c(=O)oc2c1C (configuration not stated) 12%
Cc1c(CC(=O)N2CCN(C(=O)C3COc4ccccc4O3)CC2)c(=O)oc2c(C)c(O)ccc12 (configuration not stated) 24.4%
Cc1cccn2c(=O)c3cc(C(=O)NC4CCCCC4)c(=N)n(Cc4ccccc4)c3nc12 5.16%
Cc1nc2sc3c(c2c(=O)o1)CCC3 9.19%
Cc1nc2sc3c(c2c2nc(-c4ccco4)nn12)CCCC3 14.8%
COc1ccc(C(=O)NCC(=O)OCc2ccccc2F)cc1 6.15%
O=C(COc1ccc(S(=O)(=O)N2CCOCC2)cc1)NCCCn1ccnc1 7.23%
COc1cccc(CNS(=O)(=O)c2c(C(=O)N3CCCCCC3)c(C)n(C)c2C)c1 2.83%
CC(C)CN(CC(C)C)C(=O)CN1C(=O)NC2(CCc3ccccc3C2)C1=O (configuration not stated) 23.5%
N#Cc1c(N)sc(=S)c2c1CCCC2 29.3%
N#Cc1c(N)sc2c1CCCCCC2 32%
Cn1c(CNC(=O)c2ccc3c(c2)OCO3)nnc1SCC(=O)Nc1ccccc1Cl 10.7%
Nc1ccc(OCCc2ccccc2)cc1 30.9%
COc1ccc(Cc2c(N)nc(N)nc2N)cc1 -2.12%
CC(C)C1N=C2c3ccccc3N=C(SCC#N)N2C1=O (configuration not stated) 6.69%
CC(C)C1N=C2c3ccccc3N=C(SCC(=O)NCCc3ccc(S(N)(=O)=O)cc3)N2C1=O (configuration not stated) 1%
Cc1ccc(-c2nnc(SCC(=O)N3c4ccccc4NC(=O)C3(C)C)n2N)cc1 4.15%
Cc1ccc(/C=C/C(=O)c2ccccc2O)cc1 11.7%
COc1cc(/C=C/C(=O)O)ccc1O 24.2%
Nc1cccc(/C=C/C(=O)O)c1 15.7%
O=C(/C=C/c1ccc(O)c(O)c1)NC(=O)c1ccccc1O 6.12%
CC(/C=C/c1ccccc1)=N/O 10.9%
O=Cc1ccc(O)c(O)c1 34.4%
COc1cc(/C=C/c2ccc(O)cc2)cc(OC)c1 11.3% and 1.99%
CCOc1ccc(/C=C\C(C)=N\O)cc1 29.6%
